The target of assay [1] is T1, Ephrin type-A receptor 3 (Homo sapiens) (UniProt P29320).
T1 sequence (whole entry): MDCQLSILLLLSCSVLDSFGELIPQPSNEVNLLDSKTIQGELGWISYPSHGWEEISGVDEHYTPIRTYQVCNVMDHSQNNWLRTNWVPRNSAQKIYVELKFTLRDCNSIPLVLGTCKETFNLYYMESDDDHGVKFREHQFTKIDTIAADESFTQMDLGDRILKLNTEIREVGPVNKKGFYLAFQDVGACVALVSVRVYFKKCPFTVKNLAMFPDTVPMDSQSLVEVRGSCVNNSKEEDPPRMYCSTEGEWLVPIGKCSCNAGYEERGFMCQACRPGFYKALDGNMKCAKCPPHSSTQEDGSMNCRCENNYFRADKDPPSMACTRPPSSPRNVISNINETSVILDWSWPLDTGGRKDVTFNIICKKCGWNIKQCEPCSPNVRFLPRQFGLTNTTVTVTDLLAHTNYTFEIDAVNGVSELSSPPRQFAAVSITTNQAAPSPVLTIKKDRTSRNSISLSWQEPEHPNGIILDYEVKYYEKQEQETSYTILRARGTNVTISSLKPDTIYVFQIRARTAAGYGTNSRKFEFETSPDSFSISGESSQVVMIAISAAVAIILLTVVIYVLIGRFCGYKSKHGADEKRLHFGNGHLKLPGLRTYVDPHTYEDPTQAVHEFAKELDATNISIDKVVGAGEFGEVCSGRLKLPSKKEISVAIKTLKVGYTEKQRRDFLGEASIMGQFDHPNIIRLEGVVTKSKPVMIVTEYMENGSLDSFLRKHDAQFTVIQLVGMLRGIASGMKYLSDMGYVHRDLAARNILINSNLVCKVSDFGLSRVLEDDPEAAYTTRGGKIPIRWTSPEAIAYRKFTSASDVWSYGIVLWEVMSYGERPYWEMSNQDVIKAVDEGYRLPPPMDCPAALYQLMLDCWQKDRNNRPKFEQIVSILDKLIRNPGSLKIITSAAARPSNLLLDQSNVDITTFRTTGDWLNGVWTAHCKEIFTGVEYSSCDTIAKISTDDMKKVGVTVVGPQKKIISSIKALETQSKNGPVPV
Conditions: at 10 µM.

Assay [2] concerns the target Ephrin type-A receptor 4 (Homo sapiens) (UniProt P54764). Conditions: at 1 µM.
Assay [3] has the same target. The conditions noted are these: at 10 µM.
Assay [4] has as its target Ephrin type-A receptor 5 (Homo sapiens) (UniProt P54756). The conditions noted are these: at 1 µM.
Assay [5] has the same target. The conditions noted are these: at 10 µM.
Assay [6] has as its target Ephrin type-A receptor 7 (Homo sapiens) (UniProt Q15375). The conditions noted are these: at 1 µM.
Assay [7] has the same target. Conditions: at 10 µM.
Assay [8] has as its target T2, Ephrin type-A receptor 8 (Homo sapiens) (UniProt P29322).
T2 sequence (whole entry): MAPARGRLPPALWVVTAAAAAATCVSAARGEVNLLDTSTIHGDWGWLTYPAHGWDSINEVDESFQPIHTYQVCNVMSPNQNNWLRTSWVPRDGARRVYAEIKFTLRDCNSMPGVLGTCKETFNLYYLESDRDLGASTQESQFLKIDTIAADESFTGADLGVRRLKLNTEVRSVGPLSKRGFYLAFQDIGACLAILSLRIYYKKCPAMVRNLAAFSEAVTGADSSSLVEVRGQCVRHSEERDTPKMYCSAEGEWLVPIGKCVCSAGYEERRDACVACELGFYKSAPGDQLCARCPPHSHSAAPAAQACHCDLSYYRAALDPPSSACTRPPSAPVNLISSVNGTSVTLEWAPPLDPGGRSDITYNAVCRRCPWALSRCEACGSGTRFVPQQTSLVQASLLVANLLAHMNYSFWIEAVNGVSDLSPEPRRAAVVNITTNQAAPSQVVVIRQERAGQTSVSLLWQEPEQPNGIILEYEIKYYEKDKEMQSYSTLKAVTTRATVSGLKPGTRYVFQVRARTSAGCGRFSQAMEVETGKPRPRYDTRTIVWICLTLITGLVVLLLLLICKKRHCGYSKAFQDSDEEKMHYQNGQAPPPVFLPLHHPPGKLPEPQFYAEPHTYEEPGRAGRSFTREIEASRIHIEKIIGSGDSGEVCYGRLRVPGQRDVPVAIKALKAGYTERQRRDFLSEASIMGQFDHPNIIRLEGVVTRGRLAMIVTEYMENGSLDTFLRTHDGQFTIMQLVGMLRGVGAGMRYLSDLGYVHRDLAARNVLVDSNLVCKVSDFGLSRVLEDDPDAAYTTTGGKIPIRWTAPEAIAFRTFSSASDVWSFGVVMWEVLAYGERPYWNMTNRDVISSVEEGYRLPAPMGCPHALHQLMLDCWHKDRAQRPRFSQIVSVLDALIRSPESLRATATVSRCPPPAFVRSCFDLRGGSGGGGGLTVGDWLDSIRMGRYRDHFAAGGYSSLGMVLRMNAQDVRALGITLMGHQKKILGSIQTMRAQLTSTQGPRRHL
The conditions noted are these: at 1 µM.

The target of assay [9] is T2, Ephrin type-A receptor 8 (Homo sapiens). Conditions: at 10 µM.
In assay [10] the target is T3, Ephrin type-B receptor 1 (Homo sapiens) (UniProt P54762).
T3 sequence (whole entry): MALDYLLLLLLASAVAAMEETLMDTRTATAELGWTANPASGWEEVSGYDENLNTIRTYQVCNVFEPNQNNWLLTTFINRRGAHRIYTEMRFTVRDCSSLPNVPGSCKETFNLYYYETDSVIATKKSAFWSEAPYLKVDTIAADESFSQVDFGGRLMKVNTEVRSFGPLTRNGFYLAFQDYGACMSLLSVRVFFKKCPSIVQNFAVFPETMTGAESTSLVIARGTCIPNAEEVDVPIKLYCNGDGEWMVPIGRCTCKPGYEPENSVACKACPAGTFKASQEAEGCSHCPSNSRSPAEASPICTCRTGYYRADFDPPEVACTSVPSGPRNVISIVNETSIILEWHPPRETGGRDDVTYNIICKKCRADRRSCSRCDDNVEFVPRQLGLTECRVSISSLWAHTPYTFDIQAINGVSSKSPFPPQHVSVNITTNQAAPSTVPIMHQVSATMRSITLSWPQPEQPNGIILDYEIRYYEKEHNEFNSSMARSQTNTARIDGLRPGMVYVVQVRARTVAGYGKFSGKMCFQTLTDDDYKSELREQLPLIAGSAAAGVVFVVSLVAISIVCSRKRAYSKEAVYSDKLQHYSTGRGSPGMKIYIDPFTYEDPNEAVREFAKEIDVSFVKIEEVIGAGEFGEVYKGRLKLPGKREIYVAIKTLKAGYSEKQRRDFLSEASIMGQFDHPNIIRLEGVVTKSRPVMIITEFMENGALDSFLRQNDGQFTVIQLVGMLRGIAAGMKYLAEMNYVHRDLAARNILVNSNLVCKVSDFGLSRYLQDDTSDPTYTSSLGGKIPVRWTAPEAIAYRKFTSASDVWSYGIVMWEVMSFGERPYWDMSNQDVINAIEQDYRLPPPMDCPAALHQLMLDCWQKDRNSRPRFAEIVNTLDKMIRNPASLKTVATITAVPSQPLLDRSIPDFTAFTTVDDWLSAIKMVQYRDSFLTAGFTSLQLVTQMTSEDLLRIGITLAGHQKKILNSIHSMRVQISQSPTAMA
Conditions: at 1 µM.

By residual activity is commonly meant the signal under treatment as a percentage of the control signal.

Chain of Ephrin type-A receptor 7 (Homo sapiens) (Q15375 28-998 limits assumed): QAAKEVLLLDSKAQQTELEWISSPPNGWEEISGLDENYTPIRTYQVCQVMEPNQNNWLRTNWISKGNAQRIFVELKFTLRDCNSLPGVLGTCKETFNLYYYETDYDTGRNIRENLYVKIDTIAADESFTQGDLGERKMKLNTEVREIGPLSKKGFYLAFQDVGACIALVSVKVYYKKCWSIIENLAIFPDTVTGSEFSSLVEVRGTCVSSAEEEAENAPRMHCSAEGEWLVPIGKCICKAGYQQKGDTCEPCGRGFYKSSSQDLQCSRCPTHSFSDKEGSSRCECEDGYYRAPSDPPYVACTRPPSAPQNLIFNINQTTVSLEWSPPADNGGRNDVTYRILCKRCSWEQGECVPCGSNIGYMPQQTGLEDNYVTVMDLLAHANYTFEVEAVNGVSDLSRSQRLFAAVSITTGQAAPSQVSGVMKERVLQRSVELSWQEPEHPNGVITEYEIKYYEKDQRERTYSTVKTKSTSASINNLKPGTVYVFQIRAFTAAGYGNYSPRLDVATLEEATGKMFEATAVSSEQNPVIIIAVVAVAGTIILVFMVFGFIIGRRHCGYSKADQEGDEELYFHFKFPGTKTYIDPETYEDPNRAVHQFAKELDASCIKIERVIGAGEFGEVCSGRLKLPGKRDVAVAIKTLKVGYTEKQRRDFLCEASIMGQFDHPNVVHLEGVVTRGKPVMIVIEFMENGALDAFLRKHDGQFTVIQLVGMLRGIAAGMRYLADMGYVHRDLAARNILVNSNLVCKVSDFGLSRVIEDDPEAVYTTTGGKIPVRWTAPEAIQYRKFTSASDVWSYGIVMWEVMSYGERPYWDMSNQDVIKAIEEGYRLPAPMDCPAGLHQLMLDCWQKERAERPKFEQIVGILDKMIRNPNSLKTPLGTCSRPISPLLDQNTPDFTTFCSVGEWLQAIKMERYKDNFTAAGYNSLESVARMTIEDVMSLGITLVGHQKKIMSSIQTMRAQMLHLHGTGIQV
Chain of Ephrin type-A receptor 5 (Homo sapiens) (P54756 whole entry): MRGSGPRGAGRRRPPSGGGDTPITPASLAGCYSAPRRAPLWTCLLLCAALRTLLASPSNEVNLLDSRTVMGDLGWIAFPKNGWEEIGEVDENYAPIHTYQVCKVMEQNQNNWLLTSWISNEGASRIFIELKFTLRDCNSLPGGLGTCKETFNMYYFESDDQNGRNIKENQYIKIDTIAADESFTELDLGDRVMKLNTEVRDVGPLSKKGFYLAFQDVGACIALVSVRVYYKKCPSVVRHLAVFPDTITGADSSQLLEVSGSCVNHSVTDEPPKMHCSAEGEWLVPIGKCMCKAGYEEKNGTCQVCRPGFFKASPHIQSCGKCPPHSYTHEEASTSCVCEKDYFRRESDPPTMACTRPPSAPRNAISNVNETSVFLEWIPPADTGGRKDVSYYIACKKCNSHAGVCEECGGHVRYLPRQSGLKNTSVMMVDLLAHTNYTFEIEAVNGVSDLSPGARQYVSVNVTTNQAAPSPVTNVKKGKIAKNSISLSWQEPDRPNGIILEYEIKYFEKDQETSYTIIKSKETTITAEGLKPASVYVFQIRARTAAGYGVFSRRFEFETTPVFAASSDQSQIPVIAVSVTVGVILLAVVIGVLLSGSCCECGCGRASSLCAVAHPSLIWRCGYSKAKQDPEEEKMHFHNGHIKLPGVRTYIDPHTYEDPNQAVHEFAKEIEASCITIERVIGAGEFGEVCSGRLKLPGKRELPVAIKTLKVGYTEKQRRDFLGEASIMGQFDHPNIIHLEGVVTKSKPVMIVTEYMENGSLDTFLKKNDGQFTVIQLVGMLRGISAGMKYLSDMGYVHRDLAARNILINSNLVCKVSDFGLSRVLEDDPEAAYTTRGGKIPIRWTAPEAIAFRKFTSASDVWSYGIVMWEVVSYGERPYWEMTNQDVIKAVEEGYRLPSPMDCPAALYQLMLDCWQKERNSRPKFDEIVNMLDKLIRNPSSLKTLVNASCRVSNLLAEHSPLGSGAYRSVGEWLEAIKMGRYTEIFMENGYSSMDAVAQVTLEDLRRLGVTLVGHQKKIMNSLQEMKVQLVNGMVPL
Chain of Ephrin type-A receptor 4 (Homo sapiens) (P54764 whole entry): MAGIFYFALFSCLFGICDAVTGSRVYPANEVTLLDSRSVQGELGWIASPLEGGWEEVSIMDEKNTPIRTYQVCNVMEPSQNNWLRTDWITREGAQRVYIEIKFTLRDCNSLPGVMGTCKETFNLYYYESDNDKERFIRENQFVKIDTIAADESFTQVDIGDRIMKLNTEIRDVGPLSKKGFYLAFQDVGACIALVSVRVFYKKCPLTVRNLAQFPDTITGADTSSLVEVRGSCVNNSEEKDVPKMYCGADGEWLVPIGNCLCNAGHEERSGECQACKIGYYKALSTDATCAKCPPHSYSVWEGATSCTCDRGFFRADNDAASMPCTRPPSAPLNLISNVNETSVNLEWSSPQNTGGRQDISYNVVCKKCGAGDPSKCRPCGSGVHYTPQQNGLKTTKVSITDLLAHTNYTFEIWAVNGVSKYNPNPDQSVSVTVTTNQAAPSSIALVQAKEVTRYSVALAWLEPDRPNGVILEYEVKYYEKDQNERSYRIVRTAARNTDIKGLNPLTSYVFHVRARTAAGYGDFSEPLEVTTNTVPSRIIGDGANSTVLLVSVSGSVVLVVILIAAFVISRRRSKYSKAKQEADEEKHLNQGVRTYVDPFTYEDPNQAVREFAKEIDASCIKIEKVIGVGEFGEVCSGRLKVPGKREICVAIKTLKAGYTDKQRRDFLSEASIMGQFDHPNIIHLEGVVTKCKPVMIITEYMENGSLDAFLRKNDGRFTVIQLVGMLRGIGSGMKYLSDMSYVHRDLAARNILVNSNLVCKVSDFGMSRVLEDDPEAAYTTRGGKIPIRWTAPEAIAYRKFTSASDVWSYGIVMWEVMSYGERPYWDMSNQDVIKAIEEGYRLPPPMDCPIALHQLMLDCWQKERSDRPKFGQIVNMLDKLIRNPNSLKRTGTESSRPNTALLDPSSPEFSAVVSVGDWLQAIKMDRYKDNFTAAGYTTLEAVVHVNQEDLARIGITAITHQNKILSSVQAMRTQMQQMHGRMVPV

For the compound `Cc1ccc(S(=O)(=O)/C=C/C#N)cc1`, the residual activity in assay [1] was determined as 105%; in [2], 106%; in assay [3] it was 110%; in [4] it was 107%; in [5], 101%; in assay [6], 94%. Further, the residual activity turned out to be 96% in assay [7], 94% in assay [8], 102% in [9] and 93% in assay [10].
